Test results from the supplement of paper PMC6555819.

System: RARg homodimer (NR concentration 270 nM)
Experiment: PBM binding z-score (relative to random genomic background probes); higher = stronger binding; sequences stand for … in GC…GCGATTGACAGCGTAGAATGAAGG
Procedure, shortened: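 Regression normalization was applied to scanned fluorescence from custom Agilent 4×180K protein-binding microarrays. Before scanning, arrays were incubated 1 h with ligand-free nuclear receptor dimers, and binding was detected with antibodies against each partner (one per run). Binding z-scores use the random background probes as reference.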

Question: With GTTACAGGGTCAGCTAGAGGCCAGAGTATGGAAA as the sequence, how does the PBM binding z-score read?
Answer: 5.21

Question: For TCTTATAGGTAAAGGTGAAAGTCGAACGATATGA, which PBM binding z-score is on record?
Answer: 1.45

Question: With AGAACGAGGGCACGCAGAGTTGATAGCAGAGTAG as the sequence, how does the PBM binding z-score read?
Answer: 2.58

Question: Which PBM binding z-score does the source give for CGAGCTAGGTCATCCAGGACAGTGAATACATTGA here?
Answer: 4.72

Question: For CGTCCAAGGTCAGAGGTCAGTGAAGAGATGACGG, which PBM binding z-score is on record?
Answer: 7.05

Question: How did the PBM binding z-score turn out when TCATATAGGTAAATGCTAGGTCAAAGTCCGATCT was run?
Answer: 1.58

Question: For CAGCCTAGGTCACGGCCAGTATAGGAGGAACGTT, which PBM binding z-score is on record?
Answer: 5.72

Question: Which PBM binding z-score does the source give for TGTCAAAGTTCAAAGGTAACGTTAGTATCCACAC here?
Answer: 6.13

Question: For TCTTGTAGATCAAAGGTTAGGAAAGCCGAAGCCT, which PBM binding z-score is on record?
Answer: 0.458

Question: CGTCCAAGGTCAAGTTCAGTGAAAGAGACTCGAA was tested. Which PBM binding z-score did it give?
Answer: 7.17

Question: For CAAACTAGGTAACGAAAGGTCAAAGTCGAATGAC, which PBM binding z-score is on record?
Answer: 5.08

Question: For CCTAGCAGGCCAGGGTTACTCAAGCATTTCGCTT, which PBM binding z-score is on record?
Answer: -0.141

Question: For GTACCAAGGTGAATAGGTCGTTGCTGAGTAGGCG, which PBM binding z-score is on record?
Answer: 1.13

Question: ACTTACGGGTCACCGAGGTTATAGCACGCGTATA was tested. Which PBM binding z-score did it give?
Answer: 5.96

Question: Which PBM binding z-score does the source give for GCTGCTAGGTCAAATGATGGTCAGCTAAAGCTCG here?
Answer: 5.22

Question: With AATACAGGGTCACTCGGCCAGAGTAGGTACGAAT as the sequence, how does the PBM binding z-score read?
Answer: 5.06

Question: TAGCCTAGGTTAGATCGGGCCAGTATACGCTATA was tested. Which PBM binding z-score did it give?
Answer: 0.127

Question: Which PBM binding z-score does the source give for TCATATAGGTAATACATGTGAAAGTCGGCATCTA here?
Answer: 0.544

Question: ATACCAGGGTGATCGTGAGGTCGTTGATACTAAC was tested. Which PBM binding z-score did it give?
Answer: 0.727

Question: With CCTATTAGTTGACCATAAGGGCATCCGAAGCTCG as the sequence, how does the PBM binding z-score read?
Answer: 1.02

Question: How did the PBM binding z-score turn out when CGTACAAGGTCAATGCTAGGTCAGTGAAAGCATT was run?
Answer: 7.1

Question: How did the PBM binding z-score turn out when TCTGCTAGGTCAGTTCGTCAGCTAACGAGCTGCC was run?
Answer: 3
